Publication PMC7826789 (International Journal of Molecular Sciences, 2021)
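Note: KINOMEscan scanMAX binding as percent activity remaining versus control; lower means stronger binding.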

Each compound was assayed on T1, VEGFR2. Conditions: Compound Concentration (nM):1000.
T1 construct: gene KDR
For `CCS(=O)(=O)c1ccc(OC)c(Nc2ncc(-c3cccc(F)c3)o2)c1` [GW621970X], the “Percent Control” value was 2.4%.
`Cc1cc(O)cc(C)c1/C=C/c1cncc(C(N)=O)c1` [GW435821X] was tested, and the “Percent Control” value was 87%.
In the case of `COc1ccc(COc2ccc(Cc3cnc(N)nc3N)cc2OC)cc1` [GW632580X], the “Percent Control” value is reported as 85%.
In the case of `COc1cc(/C=N/Nc2ncnc3[nH]ncc23)ccc1O` [GW578748X], the “Percent Control” value is reported as 52%.
With `NS(=O)(=O)c1ccc(N/N=C2\C(=O)Nc3ccc(Cl)cc32)cc1` [GW280670X] the “Percent Control” value was 52%.
In the case of `CN(C)c1cc2c(Nc3ccc4c(cnn4Cc4ccccc4)c3)ncnc2cn1` [GW282974X], the “Percent Control” value is reported as 94%.
With `COc1cc(C=NNc2ncnc3c2cnn3-c2ccccc2)ccc1O` [GW513184X] the “Percent Control” value was 95%.
For `CC(C)COC(=O)c1ccc2c(c1)/C(=C/Nc1ccc(S(N)(=O)=O)cc1)C(=O)N2` [GW416981X], the “Percent Control” value was 63%.
`C[C@@H](Oc1cc(-n2cnc3ccc(OC4CCN(C)CC4)cc32)sc1C(N)=O)c1ccccc1Cl` [GSK579289A] was tested, and the “Percent Control” value was 64%.
In the case of `COC(=O)Nc1nc2ccc(Oc3ccc(NC(=O)Nc4cc(C(F)(F)F)ccc4F)cc3)cc2s1.Cl` [GW693917A], the “Percent Control” value is reported as 13%.
In the case of `O=C1Nc2ccc(C(=O)c3ccco3)cc2C1=Cc1cc(Cl)c(O)c(Cl)c1` [GW406108X], the “Percent Control” value is reported as 78%.
For `Cl.O=S1CCN(Cc2ccc(-c3ccc4ncnc(Nc5ccc(OCc6ccccc6)c(F)c5)c4c3)o2)CC1` [GW576924A], the “Percent Control” value was 97%.
`CC1=C(C(=O)Nc2ccc3[nH]ncc3c2)C(c2ccc(Cl)c(Cl)c2)CC(=O)N1` (stereo not drawn) [GSK299115A] was tested, and the “Percent Control” value was 92%.
`O=C(Nc1n[nH]c2nc(-c3ccc(O)cc3)c(Br)cc12)C1CC1` [SB-725317] was tested, and the “Percent Control” value was 57%.
With `COc1ccc2cc(-c3c(-c4ccncc4)nc(-c4ccc(S(C)(=O)=O)cc4C)n3C)ccc2c1` [SB-633825] the “Percent Control” value was 49%.
With `COc1cc2ncnc(Nc3ccc4c(cnn4Cc4ccccc4)c3)c2cc1OC.Cl` [GW282449A] the “Percent Control” value was 79%.
With `Cl.c1ccc(Cc2nc3ccc(Nc4ncnc5ccccc45)cc3[nH]2)cc1` [GR269666A] the “Percent Control” value was 72%.
`NS(=O)(=O)c1ccc(N/N=C2\C(=O)Nc3ccc(-c4cnco4)cc32)cc1` [GW276655] was tested, and the “Percent Control” value was 71%.
In the case of `COc1ccc2[nH]c3c4[nH]c5ccc(OC)cc5c4c4c(c3c2c1)C(=O)NC4=O` [GW296115X], the “Percent Control” value is reported as 59%.
For `CCc1ccc(Oc2nccc(-c3c(-c4ccc(F)cc4)ncn3C3CCNCC3)n2)cc1` [SB-242719], the “Percent Control” value was 100%.
For `CC1=C(C(=O)Nc2ccc3[nH]ncc3c2)C(c2ccc3ccccc3c2)CC(=O)N1` (stereo not drawn) [GSK270822A], the “Percent Control” value was 90%.
In the case of `NS(=O)(=O)c1ccc(Nc2ncc(-c3ccccc3)o2)cc1` [GW572399X], the “Percent Control” value is reported as 22%.
In the case of `C/C(Nc1ccc(S(N)(=O)=O)cc1)=C1/C(=O)Nc2ccccc21` [GW335962X], the “Percent Control” value is reported as 1.2%.

What follows are compounds tested on T2, VPS34. Conditions: Compound Concentration (nM):1000.
T2 construct: gene PIK3C3
With `COc1cc(N2CCN(C(C)C)CC2)ccc1Nc1nc(Nc2ccc(F)cc2C(=O)NC[C@@H](O)CO)c2cc[nH]c2n1` [GSK1392956A] the “Percent Control” value was 82%.
With `Nc1ncnc2occ(-c3ccc(NC(=O)Nc4cc(C(F)(F)F)ccc4F)cc3)c12` [GW770249X] the “Percent Control” value was 100%.
For `NS(=O)(=O)c1ccc(N/N=C2\C(=O)Nc3ccc(C(=O)NCc4ccncc4)cc32)cc1` [GW300657X], the “Percent Control” value was 71%.
With `COc1cccc(-c2c[nH]c3c(N/N=C/c4ccncc4)ncnc23)c1` [GW814408X] the “Percent Control” value was 65%.
In the case of `COc1ccc2c(-c3ccnc(Nc4cccc(OC(F)(F)F)c4)n3)cnn2n1` [GW810372X], the “Percent Control” value is reported as 29%.
In the case of `CCS(=O)(=O)c1ccc(OC)c(Nc2ncc(-c3cccc(OC)c3)o2)c1` [GW580509X], the “Percent Control” value is reported as 100%.
In the case of `Cl.O=C(Nc1ccc(Oc2ccc3[nH]c(NC(=O)c4ccco4)nc3c2)cc1)Nc1cc(C(F)(F)F)ccc1F` [GW683134A], the “Percent Control” value is reported as 100%.
`CCn1c(-c2nonc2N)nc2c(C#CC(C)(C)O)nc(OCCNC)cc21.Cl` [GSK949675] was tested, and the “Percent Control” value was 100%.
With `COc1cccc(-n2ncc3c(N/N=C/c4ccncc4)ncnc32)c1` [GW784752X] the “Percent Control” value was 100%.
`COc1ccccc1-c1cc(/C=C2\C(=O)Nc3ncc(Br)cc32)cc(Br)c1O` [GW442130X] was tested, and the “Percent Control” value was 77%.
For `Cl.O=C(O[C@H]1CN[C@H](C#Cc2cc3ncnc(Nc4ccc5c(cnn5Cc5ccccc5)c4)c3s2)C1)N1CCOCC1` [GSK200398A], the “Percent Control” value was 98%.
`COc1cc2ncn(-c3cc(O[C@H](C)c4ccccc4Cl)c(C(N)=O)s3)c2cc1OC` [GSK237701A] was tested, and the “Percent Control” value was 0.3%.
For `Cl.O=C(Nc1ccc(Oc2ccc3[nH]c(NC(=O)c4ccccc4)nc3c2)cc1)Nc1cc(C(F)(F)F)ccc1F` [GW709042A], the “Percent Control” value was 100%.
In the case of `NS(=O)(=O)c1ccc(N/N=C2\C(=O)Nc3ccc(C(=O)NCCc4c[nH]cn4)cc32)cc1` [GW300660X], the “Percent Control” value is reported as 86%.
`CN1CCN(C(=O)c2ccc(NC(=O)Nc3ccc(N(C)c4ccnc(Nc5ccc(CS(C)(=O)=O)cc5)n4)cc3)cc2)CC1.Cl` [GW830263A] was tested, and the “Percent Control” value was 74%.
`CN(C)CCNC(=O)Nc1ccc(N(C)c2ccnc(Nc3ccc(CS(C)(=O)=O)cc3)n2)cc1.Cl` [GW830900A] was tested, and the “Percent Control” value was 77%.
For `COc1cc(C)c(N(C)C(=O)CN(C)C)cc1Nc1nc(Nc2cccc(F)c2C(N)=O)c2cc[nH]c2n1` [GSK2219385], the “Percent Control” value was 82%.
In the case of `CCS(=O)(=O)c1ccc(OC)c(Nc2ncc(-c3cccc(F)c3)o2)c1` [GW621970X], the “Percent Control” value is reported as 100%.
For `Cc1cc(O)cc(C)c1/C=C/c1cncc(C(N)=O)c1` [GW435821X], the “Percent Control” value was 100%.
With `COc1ccc(COc2ccc(Cc3cnc(N)nc3N)cc2OC)cc1` [GW632580X] the “Percent Control” value was 67%.
`COc1cc(/C=N/Nc2ncnc3[nH]ncc23)ccc1O` [GW578748X] was tested, and the “Percent Control” value was 87%.
`NS(=O)(=O)c1ccc(N/N=C2\C(=O)Nc3ccc(Cl)cc32)cc1` [GW280670X] was tested, and the “Percent Control” value was 100%.
In the case of `CN(C)c1cc2c(Nc3ccc4c(cnn4Cc4ccccc4)c3)ncnc2cn1` [GW282974X], the “Percent Control” value is reported as 78%.
In the case of `COc1cc(C=NNc2ncnc3c2cnn3-c2ccccc2)ccc1O` [GW513184X], the “Percent Control” value is reported as 100%.
`CC(C)COC(=O)c1ccc2c(c1)/C(=C/Nc1ccc(S(N)(=O)=O)cc1)C(=O)N2` [GW416981X] was tested, and the “Percent Control” value was 100%.
`C[C@@H](Oc1cc(-n2cnc3ccc(OC4CCN(C)CC4)cc32)sc1C(N)=O)c1ccccc1Cl` [GSK579289A] was tested, and the “Percent Control” value was 29%.
In the case of `COC(=O)Nc1nc2ccc(Oc3ccc(NC(=O)Nc4cc(C(F)(F)F)ccc4F)cc3)cc2s1.Cl` [GW693917A], the “Percent Control” value is reported as 76%.
In the case of `O=C1Nc2ccc(C(=O)c3ccco3)cc2C1=Cc1cc(Cl)c(O)c(Cl)c1` [GW406108X], the “Percent Control” value is reported as 11%.
With `Cl.O=S1CCN(Cc2ccc(-c3ccc4ncnc(Nc5ccc(OCc6ccccc6)c(F)c5)c4c3)o2)CC1` [GW576924A] the “Percent Control” value was 100%.
For `CC1=C(C(=O)Nc2ccc3[nH]ncc3c2)C(c2ccc(Cl)c(Cl)c2)CC(=O)N1` (stereo not drawn) [GSK299115A], the “Percent Control” value was 83%.
With `O=C(Nc1n[nH]c2nc(-c3ccc(O)cc3)c(Br)cc12)C1CC1` [SB-725317] the “Percent Control” value was 100%.
With `COc1ccc2cc(-c3c(-c4ccncc4)nc(-c4ccc(S(C)(=O)=O)cc4C)n3C)ccc2c1` [SB-633825] the “Percent Control” value was 86%.
`COc1cc2ncnc(Nc3ccc4c(cnn4Cc4ccccc4)c3)c2cc1OC.Cl` [GW282449A] was tested, and the “Percent Control” value was 100%.
For `Cl.c1ccc(Cc2nc3ccc(Nc4ncnc5ccccc45)cc3[nH]2)cc1` [GR269666A], the “Percent Control” value was 100%.
For `NS(=O)(=O)c1ccc(N/N=C2\C(=O)Nc3ccc(-c4cnco4)cc32)cc1` [GW276655], the “Percent Control” value was 92%.
In the case of `COc1ccc2[nH]c3c4[nH]c5ccc(OC)cc5c4c4c(c3c2c1)C(=O)NC4=O` [GW296115X], the “Percent Control” value is reported as 80%.
In the case of `CCc1ccc(Oc2nccc(-c3c(-c4ccc(F)cc4)ncn3C3CCNCC3)n2)cc1` [SB-242719], the “Percent Control” value is reported as 64%.
With `CC1=C(C(=O)Nc2ccc3[nH]ncc3c2)C(c2ccc3ccccc3c2)CC(=O)N1` (stereo not drawn) [GSK270822A] the “Percent Control” value was 79%.
With `NS(=O)(=O)c1ccc(Nc2ncc(-c3ccccc3)o2)cc1` [GW572399X] the “Percent Control” value was 100%.
With `C/C(Nc1ccc(S(N)(=O)=O)cc1)=C1/C(=O)Nc2ccccc21` [GW335962X] the “Percent Control” value was 81%.
